Myeloid diff MLP: promotes myeloid progenitor differentiation; ER-HoxA9 myeloid progenitors, lysozyme-GFP differentiation, flow cytometry; calls only at 10 µM; 1% of 360,000 active; AID 624256;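 active means normalized GFP-positive differentiation at or above the plate's own cutoff, the solvent-only control mean plus 3 SD; inconclusive means no clear call, values can overlap the other calls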;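 further: cells exposed to compound for four days before flow analysis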
NadD inh: NadD (S. aureus) enzyme inhibition | purified NadD enzyme, colorimetric absorbance read-out | inhibition, % at 20 µM | 0.78% of 360,000 active | AID 602399; in the data active means inhibition above about 26%
FAS-TE inh: blocks the thioesterase domain of human fatty acid synthase; P49327; recombinant FAS-TE, OMFH fluorogenic substrate, fluorescence endpoint; inhibition, % at 15 µM; 0.67% of 360,000 active;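 active means compounds whose normalised, plate-corrected inhibition of enzyme fluorescence in the single-dose primary screen is 50% or more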;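 further: 0% = DMSO with enzyme and 100% = substrate without enzyme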
CRFR2-BP antag: blocks CRF-induced signaling of the CRF-BP/CRF-R2 complex. HEK293 CRF-R2/CRF-BP, CRF-induced calcium fluorescence. inhibition, % at 11.8 µM. AID 588475. 0.59% of 350,000 active;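 active means inhibition of the ligand-induced calcium signal above about 50% at the single tested concentration, limit read from the data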
CendR NRP1 mod: NRP-1/CendR interaction modulation. FAM-RPARPAR peptide binding to NRP-1, fluorescence polarization. O14786. inhibition, % at 25 µM. 0.85% of 360,000 active;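 active means inhibition or corrected inhibition above about 18%, plus a signal ratio from 0.5 to 1.5, limit read from the data, passing the limit was not always enough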
Target sequence (O14786 whole entry, looked up): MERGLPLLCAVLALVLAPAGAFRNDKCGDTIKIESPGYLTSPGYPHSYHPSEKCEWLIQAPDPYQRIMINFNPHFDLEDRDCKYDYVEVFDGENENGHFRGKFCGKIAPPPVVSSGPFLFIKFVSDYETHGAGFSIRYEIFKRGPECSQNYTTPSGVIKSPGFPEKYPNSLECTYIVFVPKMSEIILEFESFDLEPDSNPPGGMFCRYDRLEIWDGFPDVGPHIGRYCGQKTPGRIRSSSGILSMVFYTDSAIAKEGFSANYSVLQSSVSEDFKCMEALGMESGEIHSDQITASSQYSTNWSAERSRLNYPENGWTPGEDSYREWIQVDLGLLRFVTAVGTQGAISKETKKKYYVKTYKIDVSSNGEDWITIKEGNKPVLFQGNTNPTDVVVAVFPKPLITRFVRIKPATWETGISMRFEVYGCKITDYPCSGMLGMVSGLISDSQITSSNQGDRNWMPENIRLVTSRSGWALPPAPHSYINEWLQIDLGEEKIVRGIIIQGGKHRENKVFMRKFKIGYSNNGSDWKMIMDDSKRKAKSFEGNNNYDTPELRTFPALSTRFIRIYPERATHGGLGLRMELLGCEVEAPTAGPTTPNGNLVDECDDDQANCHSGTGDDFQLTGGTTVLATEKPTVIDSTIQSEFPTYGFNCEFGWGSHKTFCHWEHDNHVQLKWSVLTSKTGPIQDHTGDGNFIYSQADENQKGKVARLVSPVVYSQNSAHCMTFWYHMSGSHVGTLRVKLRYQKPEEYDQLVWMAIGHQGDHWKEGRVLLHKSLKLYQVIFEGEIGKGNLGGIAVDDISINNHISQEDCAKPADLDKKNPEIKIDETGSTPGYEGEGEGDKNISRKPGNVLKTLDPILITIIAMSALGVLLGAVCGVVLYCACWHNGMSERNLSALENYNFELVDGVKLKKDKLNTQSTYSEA
Active calls of the source: *. This is a sample that favours compounds with a hit; in the whole collection about 3.6% have one here.

What do the screens show for `Cc1cccc(C)c1-n1nnnc1C(c1ccccc1)N1CCC2(CC1)C(=O)NCN2c1ccccc1` (configuration not stated)?
Myeloid diff MLP: inactive; NadD inh: 8; FAS-TE inh: 39; CendR NRP1 mod: 11

Results for CC(C)c1ccc(N2C(=O)NC(=O)/C(=C/C=C/c3ccco3)C2=O)cc1 ?
Myeloid diff MLP: active; NadD inh: 8; FAS-TE inh: -11; CRFR2-BP antag: -224; CendR NRP1 mod: -177

How did O=C1NC(=O)C(CCc2ccncc2)(CCc2ccncc2)C(=O)N1CCc1ccccc1 do in these assays?
Myeloid diff MLP: inactive; NadD inh: -7; FAS-TE inh: 3; CRFR2-BP antag: -3; CendR NRP1 mod: 2

How did O=P1(Oc2ccccc2)C[C@@H](O)[C@@H](O)[C@H](COCc2ccccc2)O1 (some centres not stated) do in these assays?
Myeloid diff MLP: inactive; NadD inh: -3; FAS-TE inh: -15; CRFR2-BP antag: -6; CendR NRP1 mod: -9

How did CCCCn1nnnc1C(CCc1ccccc1)N1CCC2(CC1)C(=O)NCN2c1ccccc1 (configuration not stated) do in these assays?
Myeloid diff MLP: inactive; NadD inh: -2; FAS-TE inh: 16; CendR NRP1 mod: 4

Results for ClCCN(CCCl)c1ccc(-n2cnc3c(Cl)ncnc32)cc1 ?
Myeloid diff MLP: inactive; NadD inh: 5; FAS-TE inh: 19; CRFR2-BP antag: 21; CendR NRP1 mod: -3

How did Cc1cc(OCC(=O)NC(Cc2ccc(Cl)cc2)C(=O)O)c2c3c(c(=O)oc2c1)CCCC3 (configuration not stated) do in these assays?
Myeloid diff MLP: inactive; NadD inh: -1; FAS-TE inh: 24; CRFR2-BP antag: -8; CendR NRP1 mod: -35

Results for CC12CCC(=O)C=C1CCC1C2CCC2(C)C(O)(C(=O)CO)CCC12O (configuration not stated) ?
Myeloid diff MLP: inactive; NadD inh: 1; FAS-TE inh: -7; CRFR2-BP antag: -3; CendR NRP1 mod: 22

What do the screens show for `CCOC(=O)c1ccccc1C(=O)OCC`?
Myeloid diff MLP: inactive; NadD inh: 4; FAS-TE inh: -7; CRFR2-BP antag: 23; CendR NRP1 mod: 44*

How did Nc1ccc2ccc3cccc[n+]3c2c1 do in these assays?
Myeloid diff MLP: active; NadD inh: 27; FAS-TE inh: -141; CRFR2-BP antag: -92; CendR NRP1 mod: 131

Results for COc1ccc(/C=C2/C(=O)NC(=O)N(c3ccc(C)c(C)c3)C2=O)cc1CN1C(=O)c2ccccc2C1=O ?
Myeloid diff MLP: inactive; NadD inh: 29*; FAS-TE inh: -4; CRFR2-BP antag: -23; CendR NRP1 mod: -70

Results for COc1ccc(OC)c(C(O)C(C)N)c1 (configuration not stated) ?
Myeloid diff MLP: inactive; NadD inh: 0; FAS-TE inh: -3; CRFR2-BP antag: 6; CendR NRP1 mod: 19*

Results for CCC1(CC)COP(=O)(OCC(Cl)CCl)OC1 (configuration not stated) ?
Myeloid diff MLP: inactive; NadD inh: 2; FAS-TE inh: -11; CRFR2-BP antag: 11; CendR NRP1 mod: 11

How did COc1cc(/C=C/c2nc3ccccc3c(=O)n2-c2cccc(O)c2)ccc1O do in these assays?
Myeloid diff MLP: active; NadD inh: 3; FAS-TE inh: -2; CRFR2-BP antag: -14; CendR NRP1 mod: -70

Results for O=C1c2ccccc2-c2cc3ccccc3cc21 ?
Myeloid diff MLP: inactive; NadD inh: -5; FAS-TE inh: 17; CRFR2-BP antag: -19; CendR NRP1 mod: 20

What do the screens show for `O=S(=O)(NC1CCCCCCC1)OCC(Cl)(Cl)Cl`?
Myeloid diff MLP: inactive; NadD inh: -7; FAS-TE inh: 24; CRFR2-BP antag: -6; CendR NRP1 mod: 22*

What do the screens show for `Cc1cc2c(C(F)(F)F)cc(=O)oc2c2c1NCCC2`?
Myeloid diff MLP: inactive; NadD inh: -5; FAS-TE inh: -20; CRFR2-BP antag: -214; CendR NRP1 mod: -7

What do the screens show for `CCOC(=O)CNC(=O)N1Cc2ccccc2-n2nncc2C1`?
Myeloid diff MLP: active; NadD inh: 0; FAS-TE inh: -9; CRFR2-BP antag: -2; CendR NRP1 mod: -2

How did CC(C)CNP(=S)(c1ccccc1)C(C)(C)C (configuration not stated) do in these assays?
Myeloid diff MLP: inactive; NadD inh: -3; FAS-TE inh: 0; CRFR2-BP antag: 66*; CendR NRP1 mod: -4

Results for CN(C)P(=NC(=S)c1cccn1C)(N(C)C)N(C)C ?
Myeloid diff MLP: inactive; NadD inh: -9; FAS-TE inh: -9; CRFR2-BP antag: -5; CendR NRP1 mod: 10

What do the screens show for `Cn1cc(C(=O)c2ccccc2)c2ccccc21`?
Myeloid diff MLP: inactive; NadD inh: -3; FAS-TE inh: 6; CRFR2-BP antag: 53*; CendR NRP1 mod: -4

Results for Cc1[nH]c2ccccc2c1CCCNC1CCCCC1 ?
Myeloid diff MLP: active; NadD inh: 1; FAS-TE inh: -10; CRFR2-BP antag: -22; CendR NRP1 mod: -6

What do the screens show for `C[C@H](CO)N1C[C@H](C)[C@@H](CN(C)C(=O)Oc2ccccc2)OCc2cnnn2CCCC1=O`?
Myeloid diff MLP: inactive; NadD inh: -2; FAS-TE inh: -6; CRFR2-BP antag: 7; CendR NRP1 mod: 11

How did CCCOC(=O)C1C2CCC(O2)C1C(=O)O (configuration not stated) do in these assays?
Myeloid diff MLP: inactive; NadD inh: 5; FAS-TE inh: 1; CRFR2-BP antag: -6; CendR NRP1 mod: 0

What do the screens show for `O=c1[nH]c(=O)n(CCC2=CCCCC2)c(O)c1/C=N/Nc1cccc2ccccc12`?
Myeloid diff MLP: inactive; NadD inh: 31*; FAS-TE inh: 10; CRFR2-BP antag: -21; CendR NRP1 mod: -33

What do the screens show for `O=C(N/N=C/c1c(O)n(C2CCCCC2)c(=S)[nH]c1=O)c1ccccc1`?
Myeloid diff MLP: inconclusive; NadD inh: 3; FAS-TE inh: 18; CRFR2-BP antag: 31; CendR NRP1 mod: -16

Results for CCOC(=O)[C@]12Cc3cc(C)ccc3[C@H]1N(C)C(=O)c1ccccc12 ?
Myeloid diff MLP: inactive; NadD inh: 4; FAS-TE inh: 6; CendR NRP1 mod: 0

How did CCC(=O)c1cn(Cc2ccccc2)c2ccccc12 do in these assays?
Myeloid diff MLP: inactive; NadD inh: -4; FAS-TE inh: 12; CRFR2-BP antag: 8; CendR NRP1 mod: 7

Results for N[C@@H]1C[C@H]1c1ccccc1 ?
Myeloid diff MLP: inactive; NadD inh: 6; FAS-TE inh: -5; CRFR2-BP antag: -10; CendR NRP1 mod: 1

How did O=[N+]([O-])c1ccc(C(c2ccc([N+](=O)[O-])cc2)c2ccc([N+](=O)[O-])cc2)cc1 do in these assays?
Myeloid diff MLP: active; NadD inh: -4; FAS-TE inh: 47; CRFR2-BP antag: 1; CendR NRP1 mod: 4
